These results are taken from PubChem BioAssay (NCATS).

Results filed as inconclusive are left out. Active and inactive are the calls of the source. The call rests on the fitted dose curve; in most records, active means well fitted curve in the direction sought with a large enough effect; inconclusive means small, poorly fitted or top-dose-only effect, or another doubt; inactive means no such curve, though single readings can be large; an effect the other way counts as inactive or inconclusive.

A short description of one experiment: qHTS of pediatric cancer cell lines to identify multiple opportunities for drug repurposing: Primary screen for OHS-50 cells (AID 1347103). Further: nearly all actives have a fitted effect of over 40% in size. Further: potency means the concentration at half of the fitted maximal effect.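 On activity change, negative = cytotoxic: plate controls were DMSO neutral control for no effect and bortezomib positive control for full effect.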 The note with it: OHS-50 osteosarcoma viability, CellTiter-Glo luminescence, 48 h; series mostly up to 57.3 µM; activity change, negative = cytotoxic: at the top concentration. Put shortly:
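Cells (500-1,000/well) rested 5 h, then received compounds for 48 h; metabolically active cells were measured by CellTiter-Glo luminescence. Final concentrations spanned up to 46 µM (MIPE, 11-point) or 0.59 nM-46 µM (NPC, 8-point) in primary screens, 11-point in follow-ups.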
For orientation: In qHTS, concentration-response curves come from the screen itself.
Consider `CCNC(=O)NCc1cccc(Cl)c1`, for which the “activity change, negative = cytotoxic” value is -6% (inactive).
Take `CCCCCCCCCCCCOCCOCCOCCOCCOCCOCCOCCOCCOCCO`: the Potency was 15.5 µM (active).
In the case of `OC[C@H]1O[C@@H]2O[C@H]3[C@H](O)[C@@H](O)[C@@H](O[C@H]4[C@H](O)[C@@H](O)[C@@H](O[C@H]5[C@H](O)[C@@H](O)[C@@H](O[C@H]6[C@H](O)[C@@H](O)[C@@H](O[C@H]7[C@H](O)[C@@H](O)[C@@H](O[C@H]8[C@H](O)[C@@H](O)[C@@H](O[C@H]1[C@H](O)[C@H]2O)O[C@@H]8CO)O[C@@H]7CO)O[C@@H]6CO)O[C@@H]5CO)O[C@@H]4CO)O[C@@H]3CO`, the “activity change, negative = cytotoxic” value was -1.03% (inactive).
Still for that read-out and setting: with `CNCCc1ccccn1` the figure was 11.6% (inactive); with `CCCCN1C[C@H](O)[C@@H](O)[C@H](O)[C@H]1CO`, -2.45% (inactive); with `CCN[C@@H]1C[C@H](N)[C@@H](OC2OC(CN)=CCC2N)[C@H](O)[C@H]1O[C@H]1OC[C@](C)(O)[C@H](NC)[C@H]1O` (stereo partly drawn), 0.649% [at 0.73 µM] (inactive).
The same measure, in the same setting: next, `NC(=O)c1ccccc1O`: -12.7% (inactive); `CC(=O)NCCCCCC(=O)O`: -8.19% (inactive); `O=c1[nH]c(=O)n([C@H]2C[C@H](O)[C@@H](CO)O2)cc1F`: 30.3% (inactive).
Still for that read-out and setting: next, `CCC1Nc2cc(Cl)c(S(N)(=O)=O)cc2S(=O)(=O)N1` (stereo not drawn): 7.29% (inactive); `COc1cc(C(=O)NCc2ccc(OCCN(C)C)cc2)cc(OC)c1OC`: -10.7% (inactive).
`COc1cc([C@H]2Oc3cc([C@H]4Oc5cc(O)cc(O)c5C(=O)[C@@H]4O)ccc3O[C@@H]2CO)ccc1O`: the “activity change, negative = cytotoxic” value is 10.1% (inactive).
On to `C#C[C@]1(O)CC[C@H]2[C@@H]3CCC4=CC(=O)CC[C@@H]4[C@H]3CC[C@@]21CC`, for which the “activity change, negative = cytotoxic” value is -14% (inactive).
Still for that read-out and setting: next, `O=C1C(=O)c2ccccc2C(O)=C1C1CCC(c2ccc(Cl)cc2)CC1` (stereo not drawn): 4.45% (inactive); `OC[C@H]1O[C@@H](Oc2ccc(O)cc2)[C@H](O)[C@@H](O)[C@@H]1O`: 22.2% (inactive); `N[C@H](C(=O)O)[C@@H](O)c1ccc(O)c(O)c1`: -10.3% (inactive).
The same measure, in the same setting: next, `CCC(C(=O)OCCOCCN(CC)CC)c1ccccc1` (stereo not drawn): -9.9% (inactive).
Turning to `CCOC(=O)Nc1ccc2c(c1)N(C(=O)CCN1CCOCC1)c1ccccc1S2`, the “activity change, negative = cytotoxic” value is -28.4% (inactive).

The nature of the next experiment: qHTS of pediatric cancer cell lines to identify multiple opportunities for drug repurposing: Primary screen for RD cells (AID 1347104).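 Further: plate controls were DMSO for no effect and bortezomib for full effect; nearly all actives have a fitted effect of over 55% in size.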 The conditions noted are these: RD rhabdomyosarcoma viability, CellTiter-Glo luminescence, 48 h; series mostly up to 46 µM; activity change, negative = cytotoxic: at the top concentration. A digest of the protocol: (§1)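 Plated cells (500-1,000 per well, growth media) were allowed to settle for 5 hours, treated with compound dilutions for 48 hours, then lysed with CellTiter-Glo for 15 min at room temperature before luminescence reading.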
`CCNC(=O)NCc1cccc(Cl)c1`: the “activity change, negative = cytotoxic” value is -0.172% (inactive).
Still for that read-out and setting: next, `OC[C@H]1O[C@@H]2O[C@H]3[C@H](O)[C@@H](O)[C@@H](O[C@H]4[C@H](O)[C@@H](O)[C@@H](O[C@H]5[C@H](O)[C@@H](O)[C@@H](O[C@H]6[C@H](O)[C@@H](O)[C@@H](O[C@H]7[C@H](O)[C@@H](O)[C@@H](O[C@H]8[C@H](O)[C@@H](O)[C@@H](O[C@H]1[C@H](O)[C@H]2O)O[C@@H]8CO)O[C@@H]7CO)O[C@@H]6CO)O[C@@H]5CO)O[C@@H]4CO)O[C@@H]3CO`: -6.88% (inactive); `CNCCc1ccccn1`: 11.1% (inactive).
Regarding `O=C(CCN1CCN2CCCC2C1)N1c2ccccc2Sc2ccc(Cl)cc21` (stereo not drawn), the “activity change, negative = cytotoxic” value was -19.8% [at 16.1 µM] (inactive).
Take `CN(Cc1ccc(C(C)(C)C)cc1)Cc1cccc2ccccc12`: the “activity change, negative = cytotoxic” value was -4.05% (inactive).
The same measure, in the same setting: with `CCCCN1C[C@H](O)[C@@H](O)[C@H](O)[C@H]1CO` the figure was 5.94% (inactive).
The same measure, in the same setting: with `CCN[C@@H]1C[C@H](N)[C@@H](OC2OC(CN)=CCC2N)[C@H](O)[C@H]1O[C@H]1OC[C@](C)(O)[C@H](NC)[C@H]1O` (stereo partly drawn) the figure was -1.92% [at 0.597 µM] (inactive); with `CCNC(=O)/C=C/c1cccc(Br)c1`, -9.53% (inactive); with `NC(=O)c1ccccc1O`, 1.98% (inactive).
Still for that read-out and setting: with `CCCCC(CC)CN1CN(CC(CC)CCCC)CC(C)(N)C1` (stereo not drawn) the figure was -15.3% (inactive); with `c1ccc(-c2nc[nH]c2-c2ccccc2)cc1`, -6.08% (inactive); with `CC(=O)NCCCCCC(=O)O`, -1.81% (inactive).
`O=[N+]([O-])c1cccc(S(=O)(=O)NCCNS(=O)(=O)c2cccc([N+](=O)[O-])c2)c1`: the “activity change, negative = cytotoxic” value was -1.89% (inactive).
On the same count and under the same terms, with `CCC1Nc2cc(Cl)c(S(N)(=O)=O)cc2S(=O)(=O)N1` (stereo not drawn) the figure was 3.77% (inactive).
The same measure, in the same setting: next, `COc1cc(C(=O)NCc2ccc(OCCN(C)C)cc2)cc(OC)c1OC`: -5.23% (inactive); `COc1cc([C@H]2Oc3cc([C@H]4Oc5cc(O)cc(O)c5C(=O)[C@@H]4O)ccc3O[C@@H]2CO)ccc1O`: -1.68% (inactive); `C#C[C@]1(O)CC[C@H]2[C@@H]3CCC4=CC(=O)CC[C@@H]4[C@H]3CC[C@@]21CC`: -0.0023% (inactive).
As for `CCCN(CCc1cccs1)[C@H]1CCc2c(O)cccc2C1`, the “activity change, negative = cytotoxic” value is -12.7% (inactive).
`CCCCCCCCCCCCSCCOCCO`: the “activity change, negative = cytotoxic” value was 1.59% (inactive).
The same measure, in the same setting: with `O=C1C(=O)c2ccccc2C(O)=C1C1CCC(c2ccc(Cl)cc2)CC1` (stereo not drawn) the figure was 12.7% (inactive); with `N=C(N)N1CCc2ccccc2C1`, -9.62% [at 4.84 µM] (inactive); with `OC[C@H]1O[C@@H](Oc2ccc(O)cc2)[C@H](O)[C@@H](O)[C@@H]1O`, -2.47% (inactive).
Still for that read-out and setting: with `N[C@H](C(=O)O)[C@@H](O)c1ccc(O)c(O)c1` the figure was 1.87% (inactive); with `CCC(C(=O)OCCOCCN(CC)CC)c1ccccc1` (stereo not drawn), -9.3% (inactive); with `CC(CNC1CCCCC1)OC(=O)c1ccccc1` (stereo not drawn), -1.69% (inactive).

Another experiment in a line: qHTS of pediatric cancer cell lines to identify multiple opportunities for drug repurposing: Primary screen for MG 63 (6-TG R) cells (AID 1347105). Further: on the % scale 0 is the no-effect control and ±100 the full control effect; nearly all actives have a fitted effect of over 50% in size. The conditions noted are these: MG 63 (6-TG R) viability, CellTiter-Glo, 48 h; series mostly up to 46 µM; activity change, negative = cytotoxic: at the top concentration. Put shortly: as §1
For `CCN(CC)CCOC(=O)C(Cc1cccc2ccccc12)CC1CCCO1` (stereo not drawn), the “activity change, negative = cytotoxic” value is -17.1% (inactive).
For `C[C@H]1[C@H]2CC[C@H]3[C@@H]4CC=C5C[C@@H](N(C)C)CC[C@]5(C)[C@H]4CC[C@]23CN1C`, the “activity change, negative = cytotoxic” value is -15.5% (inactive).
Still for that read-out and setting: with `OC[C@H]1O[C@@H]2O[C@H]3[C@H](O)[C@@H](O)[C@@H](O[C@H]4[C@H](O)[C@@H](O)[C@@H](O[C@H]5[C@H](O)[C@@H](O)[C@@H](O[C@H]6[C@H](O)[C@@H](O)[C@@H](O[C@H]7[C@H](O)[C@@H](O)[C@@H](O[C@H]8[C@H](O)[C@@H](O)[C@@H](O[C@H]1[C@H](O)[C@H]2O)O[C@@H]8CO)O[C@@H]7CO)O[C@@H]6CO)O[C@@H]5CO)O[C@@H]4CO)O[C@@H]3CO` the figure was -24.4% (inactive); with `CNCCc1ccccn1`, -1.25% (inactive).
The same measure, in the same setting: with `CCOC(=O)c1ccc(N)cc1` the figure was -33.9% (inactive); with `CCCCN1C[C@H](O)[C@@H](O)[C@H](O)[C@H]1CO`, -15.9% (inactive).
Same read-out and setting: with `CCN[C@@H]1C[C@H](N)[C@@H](OC2OC(CN)=CCC2N)[C@H](O)[C@H]1O[C@H]1OC[C@](C)(O)[C@H](NC)[C@H]1O` (stereo partly drawn) the figure was -16.5% [at 0.597 µM] (inactive); with `CCNC(=O)/C=C/c1cccc(Br)c1`, -28.3% (inactive).
`CN1CCc2cccc3c2[C@H]1Cc1ccc(O)c(O)c1-3`: the “activity change, negative = cytotoxic” value is 14.4% (inactive).
Still for that read-out and setting: next, `CC(C)(Cc1c[nH]c2ccccc12)NCC(O)COc1ccccc1C#N` (stereo not drawn): -20.8% (inactive).
Same read-out and setting: next, `CCCCC(CC)CN1CN(CC(CC)CCCC)CC(C)(N)C1` (stereo not drawn): -10.1% (inactive).
Still for that read-out and setting: with `c1ccc(-c2nc[nH]c2-c2ccccc2)cc1` the figure was -17.4% (inactive).
For the compound `CC(=O)NCCCCCC(=O)O`, the “activity change, negative = cytotoxic” value is -13.1% (inactive).
Still for that read-out and setting: with `O=[N+]([O-])c1cccc(S(=O)(=O)NCCNS(=O)(=O)c2cccc([N+](=O)[O-])c2)c1` the figure was -8.71% (inactive).
Same read-out and setting: with `O=c1[nH]c(=O)n([C@H]2C[C@H](O)[C@@H](CO)O2)cc1F` the figure was -3.78% (inactive).
Still for that read-out and setting: next, `CCC1Nc2cc(Cl)c(S(N)(=O)=O)cc2S(=O)(=O)N1` (stereo not drawn): -19.4% (inactive); `COc1cc(C(=O)NCc2ccc(OCCN(C)C)cc2)cc(OC)c1OC`: -26.5% (inactive); `COc1cc([C@H]2Oc3cc([C@H]4Oc5cc(O)cc(O)c5C(=O)[C@@H]4O)ccc3O[C@@H]2CO)ccc1O`: -13% (inactive).
Regarding `C#C[C@]1(O)CC[C@H]2[C@@H]3CCC4=CC(=O)CC[C@@H]4[C@H]3CC[C@@]21CC`, the “activity change, negative = cytotoxic” value is -18% (inactive).
In the case of `CCCCCCCCCCCCSCCOCCO`, the “activity change, negative = cytotoxic” value was -0.376% (inactive).
Still for that read-out and setting: next, `O=C1C(=O)c2ccccc2C(O)=C1C1CCC(c2ccc(Cl)cc2)CC1` (stereo not drawn): 2.17% (inactive); `N=C(N)N1CCc2ccccc2C1`: -18.3% [at 4.84 µM] (inactive); `OC[C@H]1O[C@@H](Oc2ccc(O)cc2)[C@H](O)[C@@H](O)[C@@H]1O`: -16.4% (inactive).
Still for that read-out and setting: next, `N[C@H](C(=O)O)[C@@H](O)c1ccc(O)c(O)c1`: 2.29% (inactive).
For the compound `CC(CNC1CCCCC1)OC(=O)c1ccccc1` (stereo not drawn), the “activity change, negative = cytotoxic” value was -25.2% (inactive).
